Measured values taken from the supplement of paper PMC10849652.
Of roughly 7,900 targets only a part is listed; those with a hit were picked by preference. About 0.6% of all pairs of compound and target were hits.

How the values were obtained:
Test in all cases: log2 fold change, soluble protein after heating vs DMSO (PISA); higher = thermal stabilisation; K562 cells, 10 uM, 30 min; active = over 0.2 and 3.5 SD of the protein, either way, in both replicates (recomputed)
filanesib = compound: CON(C)C(=O)N1N=C(c2cc(F)ccc2F)S[C@@]1(CCCN)c1ccccc1 [filanesib]
Method in brief: (§1)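 Soluble protein was defined as the supernatant after 21,000xg for 90 min. It came from K562 cells at 2×10^6 cells/mL given 10 μM compound for 30 min, heated in aliquots for 3 min across 48°C-58°C, pooled, and extracted in PBS with 0.5% NP-40 at 4°C, and was quantified by TMTpro 16plex LC-MS/MS with equalised channel sums. Thermal stability against control samples, from duplicates, is reported as log2 fold change.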

zotarolimus = compound: CO[C@H]1C[C@@H]2CC[C@@H](C)[C@@](O)(O2)C(=O)C(=O)N2CCCC[C@H]2C(=O)O[C@H]([C@H](C)C[C@@H]2CC[C@H](n3cnnn3)[C@H](OC)C2)CC(=O)[C@H](C)/C=C(\C)[C@@H](O)[C@@H](OC)C(=O)[C@H](C)C[C@H](C)/C=C/C=C/C=C/1C [zotarolimus]
Method in brief: as §1

idasanutlin = compound: COc1cc(C(=O)O)ccc1NC(=O)[C@@H]1N[C@@H](CC(C)(C)C)[C@](C#N)(c2ccc(Cl)cc2F)[C@H]1c1cccc(Cl)c1F [idasanutlin]
Method in brief: as §1

alisertib = compound: COc1cc(Nc2ncc3c(n2)-c2ccc(Cl)cc2C(c2c(F)cccc2OC)=NC3)ccc1C(=O)O [alisertib]
Method in brief: as §1

gefitinib = compound: COc1cc2ncnc(Nc3ccc(F)c(Cl)c3)c2cc1OCCCN1CCOCC1 [gefitinib]
Method in brief: as §1

[1] = compound: COc1cccc2cc(-c3nc([C@H]4CC[C@H](C(=O)O)CC4)n4ncnc(N)c34)[nH]c12
Method in brief: as §1

pictilisib = compound: CS(=O)(=O)N1CCN(Cc2cc3nc(-c4cccc5[nH]ncc45)nc(N4CCOCC4)c3s2)CC1 [pictilisib]
Method in brief: as §1

[2] = compound: COC1=CC=C(C=C1)CN2C=CC3=C2C=C(C=C3)C(=O)NO
Method in brief: as §1

[3] = compound: COc1cc2nc(-c3cc(F)ccc3O)nc(N[C@@H]3CNC[C@H]3C(C)(C)O)c2cc1OC
Method in brief: as §1

lapatinib = compound: CS(=O)(=O)CCNCc1ccc(-c2ccc3ncnc(Nc4ccc(OCc5cccc(F)c5)c(Cl)c4)c3c2)o1 [lapatinib]
Method in brief: as §1

Measured: log2 fold change

KMT2C isoform 3 (UniProt Q8NEZ4)
inactive: filanesib 0.029 | zotarolimus -0.028 | idasanutlin 0.012 | alisertib -0.028 | gefitinib 0.058 | [1] -0.027 | pictilisib 0.229

ING5 (UniProt Q8WYH8)
UniProt Q8WYH8, sequence (Q8WYH8 whole entry, looked up): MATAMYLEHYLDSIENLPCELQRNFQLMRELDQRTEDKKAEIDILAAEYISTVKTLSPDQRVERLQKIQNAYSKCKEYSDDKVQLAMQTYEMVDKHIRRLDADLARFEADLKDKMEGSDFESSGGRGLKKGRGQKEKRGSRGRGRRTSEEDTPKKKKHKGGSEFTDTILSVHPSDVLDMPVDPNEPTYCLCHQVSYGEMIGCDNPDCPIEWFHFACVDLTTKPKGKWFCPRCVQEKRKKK
inactive: [2] 0.208 | zotarolimus 0.014 | alisertib 0.003 | [3] 0.127 | [1] 0.179 | lapatinib -0.128

LRRCC1 (UniProt Q9C099)
UniProt Q9C099, sequence (Q9C099 whole entry, looked up): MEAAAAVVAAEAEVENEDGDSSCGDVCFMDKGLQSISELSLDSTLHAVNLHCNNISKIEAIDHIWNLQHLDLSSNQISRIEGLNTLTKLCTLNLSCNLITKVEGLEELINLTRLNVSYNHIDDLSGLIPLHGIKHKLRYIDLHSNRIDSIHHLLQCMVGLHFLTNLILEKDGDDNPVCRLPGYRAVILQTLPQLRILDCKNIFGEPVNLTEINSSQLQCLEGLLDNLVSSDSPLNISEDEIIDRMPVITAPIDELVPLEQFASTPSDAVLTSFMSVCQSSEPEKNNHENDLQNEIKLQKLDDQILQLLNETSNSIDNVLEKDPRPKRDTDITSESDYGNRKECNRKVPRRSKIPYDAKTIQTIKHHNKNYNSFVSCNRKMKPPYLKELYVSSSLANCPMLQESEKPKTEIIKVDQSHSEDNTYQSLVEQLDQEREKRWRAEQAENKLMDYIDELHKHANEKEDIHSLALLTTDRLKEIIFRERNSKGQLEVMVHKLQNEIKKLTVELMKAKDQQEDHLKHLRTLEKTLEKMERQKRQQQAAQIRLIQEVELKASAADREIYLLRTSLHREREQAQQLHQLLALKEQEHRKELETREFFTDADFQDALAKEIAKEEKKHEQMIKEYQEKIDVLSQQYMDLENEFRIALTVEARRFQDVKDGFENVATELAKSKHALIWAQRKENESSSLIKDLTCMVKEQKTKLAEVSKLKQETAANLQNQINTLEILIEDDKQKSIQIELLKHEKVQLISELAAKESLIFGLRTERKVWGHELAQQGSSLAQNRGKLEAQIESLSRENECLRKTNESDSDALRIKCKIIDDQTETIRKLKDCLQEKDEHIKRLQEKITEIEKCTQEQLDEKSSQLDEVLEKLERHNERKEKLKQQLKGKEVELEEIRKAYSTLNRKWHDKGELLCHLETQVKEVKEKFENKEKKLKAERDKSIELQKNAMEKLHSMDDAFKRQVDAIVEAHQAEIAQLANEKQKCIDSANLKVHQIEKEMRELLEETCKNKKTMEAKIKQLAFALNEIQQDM
inactive: idasanutlin -0.069

MGRN1 isoform 2 (UniProt O60291)
UniProt O60291, sequence (O60291 whole entry, looked up): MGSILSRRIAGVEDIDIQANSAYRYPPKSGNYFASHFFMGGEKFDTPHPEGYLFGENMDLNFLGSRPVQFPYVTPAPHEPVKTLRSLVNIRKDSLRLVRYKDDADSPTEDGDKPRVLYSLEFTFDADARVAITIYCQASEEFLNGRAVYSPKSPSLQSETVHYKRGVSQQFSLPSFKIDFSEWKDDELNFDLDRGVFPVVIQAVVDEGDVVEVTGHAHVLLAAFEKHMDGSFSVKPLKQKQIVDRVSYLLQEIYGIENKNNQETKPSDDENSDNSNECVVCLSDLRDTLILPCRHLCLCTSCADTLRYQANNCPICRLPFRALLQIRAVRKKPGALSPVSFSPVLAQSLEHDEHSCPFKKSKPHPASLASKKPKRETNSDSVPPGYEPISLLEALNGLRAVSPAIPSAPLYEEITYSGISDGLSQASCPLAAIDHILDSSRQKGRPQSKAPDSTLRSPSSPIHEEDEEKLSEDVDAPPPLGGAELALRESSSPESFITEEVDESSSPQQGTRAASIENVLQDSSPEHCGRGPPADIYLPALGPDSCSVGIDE
inactive: [2] -0.015 | zotarolimus -0.017 | idasanutlin -0.108 | [3] 0.069 | lapatinib -0.238 | pictilisib -0.004
